Experimental data: the supplement of paper PMC7411054

Legend:
Conditions in all cases: treatment time: 24 h
A549-ACTB-RAB5A [1] = assay: lowest phenotypically active concentration; higher = less potent
In short: (§1)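 Two criteria together defined phenotypic activity: deviation and reproducibility. Deviation meant ≥3 of 4 wells beyond the 95th percentile of Euclidean distances in solvent control wells, and reproducibility meant a median replicate Pearson correlation above the 95th percentile of non-replicates. Wells had been treated for 24 h at 0.3, 1, 3 or 9 µM in fifteen gene-edited A549, HepG2 and WPMY1 reporter lines before live imaging.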

A549-CANX-COX4 [2] = assay: as above
In short: as §1

A549-GM130-SQSTM1 [3] = assay: as above
In short: as §1

A549-TP53BP1-CLTA [4] = assay: as above
In short: as §1

A549-TUBA1B-RELA [5] = assay: as above
In short: as §1

HepG2-GM130-SQSTM1 [6] = assay: as above
In short: as §1

A549-ACTB-RAB5A [7] = assay: phenotypically active (imaging signature differs from DMSO and reproducible) at any of 0.3-9 uM (binary (1 = active, 0 = inactive)); higher = active
In short: as §1

A549-CANX-COX4 [8] = assay: as above
In short: as §1

A549-GM130-SQSTM1 [9] = assay: as above
In short: as §1

A549-TP53BP1-CLTA [10] = assay: as above
In short: as §1

A549-TUBA1B-RELA [11] = assay: as above
In short: as §1

HepG2-ACTB-RAB5A = assay: as above
In short: as §1

HepG2-CANX-COX4 = assay: as above
In short: as §1

HepG2-GM130-SQSTM1 [12] = assay: as above
In short: as §1

HepG2-TP53BP1-CLTA = assay: as above
In short: as §1

HepG2-TUBA1B-RELA = assay: as above
In short: as §1

WPMY1-CANX-COX4 = assay: as above
In short: as §1

WPMY1-GM130-SQSTM1 = assay: as above
In short: as §1

WPMY1-TP53BP1-CLTA = assay: as above
In short: as §1

WPMY1-TUBA1B-RELA = assay: as above
In short: as §1

SMILES	lowest phenotypically active concentration (A549-ACTB-RAB5A [1]) [µM]	lowest phenotypically active concentration (A549-CANX-COX4 [2]) [µM]	lowest phenotypically active concentration (A549-GM130-SQSTM1 [3]) [µM]	lowest phenotypically active concentration (A549-TP53BP1-CLTA [4]) [µM]	lowest phenotypically active concentration (A549-TUBA1B-RELA [5]) [µM]	lowest phenotypically active concentration (HepG2-GM130-SQSTM1 [6]) [µM]	phenotypically active (A549-ACTB-RAB5A [7])	phenotypically active (A549-CANX-COX4 [8])	phenotypically active (A549-GM130-SQSTM1 [9])	phenotypically active (A549-TP53BP1-CLTA [10])	phenotypically active (A549-TUBA1B-RELA [11])	phenotypically active (HepG2-ACTB-RAB5A)	phenotypically active (HepG2-CANX-COX4)	phenotypically active (HepG2-GM130-SQSTM1 [12])	phenotypically active (HepG2-TP53BP1-CLTA)	phenotypically active (HepG2-TUBA1B-RELA)	phenotypically active (WPMY1-CANX-COX4)	phenotypically active (WPMY1-GM130-SQSTM1)	phenotypically active (WPMY1-TP53BP1-CLTA)	phenotypically active (WPMY1-TUBA1B-RELA)
O=C(CCCc1ccc(-c2ccccc2F)cc1)Nc1ccc(O)cc1	1	1	1	1	1	3	1 (active)	1 (active)	1 (active)	1 (active)	1 (active)	1 (active)	1 (active)	1 (active)	1 (active)	1 (active)	1 (active)	1 (active)	1 (active)	1 (active)
O=C(Nc1c[nH]nc1-c1nc2cc(CN3CCOCC3)ccc2[nH]1)NC1CC1	≤ 0.3	≤ 0.3	≤ 0.3	≤ 0.3	≤ 0.3	≤ 0.3	1 (active)	1 (active)	1 (active)	1 (active)	1 (active)	1 (active)	1 (active)	1 (active)	1 (active)	1 (active)	1 (active)	1 (active)	1 (active)	1 (active)
CN1CCCC(n2nc(Cc3ccc(Cl)cc3)c3ccccc3c2=O)CC1 (stereo not given) [azelastine]	3	9	9	9	3	9	1 (active)	1 (active)	1 (active)	1 (active)	1 (active)	1 (active)	0 (inactive)	1 (active)	1 (active)	1 (active)	1 (active)	1 (active)	1 (active)	1 (active)
COc1cc2c(N3CCN(C(=O)Nc4ccc(OC(C)C)cc4)CC3)ncnc2cc1OCCCN1CCCCC1 [tandutinib]	9	9	3	9	9	9	1 (active)	1 (active)	1 (active)	1 (active)	1 (active)	1 (active)	1 (active)	1 (active)	1 (active)	1 (active)	1 (active)	1 (active)	0 (inactive)	1 (active)
CC(C)CNc1nc(-c2cccc3ncccc23)cn2c(-c3ccc(C(=O)NC4CC4)cc3)cnc12	≤ 0.3	1	≤ 0.3	1	≤ 0.3	1	1 (active)	1 (active)	1 (active)	1 (active)	1 (active)	1 (active)	1 (active)	1 (active)	1 (active)	1 (active)	0 (inactive)	1 (active)	1 (active)	0 (inactive)
CN1CCN([C@H]2CC[C@H](n3cc(-c4ccc(Oc5ccccc5)cc4)c4c(N)ncnc43)CC2)CC1	≤ 0.3	1	≤ 0.3	≤ 0.3	≤ 0.3	≤ 0.3	1 (active)	1 (active)	1 (active)	1 (active)	1 (active)	1 (active)	1 (active)	1 (active)	1 (active)	1 (active)	0 (inactive)	1 (active)	1 (active)	1 (active)
